Source: PubChem BioAssay (National Center for Advancing Translational Sciences (NCATS))
A selection: hits, their analogues and other compounds. The true share with any hit is near 2.3%.
GLP1R ag: GLP-1 receptor (human) agonism. actives 0.007% (n = 380,000). Potency, µM (doses to about 45.6 µM), hits mostly activators. AID 624172. HEK293 GLP-1R CRE-luciferase, luminescence, 4-6 h; cells express a hypersensitive GLP-1R form
Target sequence (P43220 whole entry, looked up): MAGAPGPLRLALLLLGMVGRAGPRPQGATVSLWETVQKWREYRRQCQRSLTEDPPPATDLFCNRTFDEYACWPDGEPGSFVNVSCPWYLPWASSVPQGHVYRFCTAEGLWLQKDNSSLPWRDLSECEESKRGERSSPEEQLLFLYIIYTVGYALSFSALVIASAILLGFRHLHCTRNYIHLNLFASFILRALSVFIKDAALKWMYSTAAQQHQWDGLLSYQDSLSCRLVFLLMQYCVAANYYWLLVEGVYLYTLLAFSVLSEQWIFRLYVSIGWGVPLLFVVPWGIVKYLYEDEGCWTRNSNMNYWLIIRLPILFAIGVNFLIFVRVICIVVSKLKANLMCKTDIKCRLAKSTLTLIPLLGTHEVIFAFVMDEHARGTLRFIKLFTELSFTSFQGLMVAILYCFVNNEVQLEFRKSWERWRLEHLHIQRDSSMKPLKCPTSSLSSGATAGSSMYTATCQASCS
PTHR1 agonist: agonists of human PTHR1 parathyroid hormone receptor; HEK293 GP2 PTHR1 cells, GloSensor cAMP luminescence, 1 h; Potency, µM (titrated, usually from 115 µM), actives largely listed as activators; actives 0.075% (n = 410,000); AID 743266; note: nearly all actives have a fitted effect of over 55% in size
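HEK-293-derived GP2 cells expressing PTHR1 and a GloSensor cAMP reporter, 3,000/well, plated overnight, given luciferin plus IBMX (each 0.5 mM as added) for 1 h at 37 °C, then compound for 1 h at 37 °C. Luminescence was read after 15 min at room temperature.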
GLS inh: inhibitors of human glutaminase (GLS); O94925; GLS enzymatic activity, qHTS titration; Potency, µM (titrated, usually from 45.5 µM), most hits filed as inhibitors; actives 0.21% (n = 410,000)
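hKGA; 45 mM KH2PO4 pH 8.2 + 0.02% Tween-20; cpd via pin tool; 1 mM Gln soln; GluOx/HRP/Amplex Red; RT 30 min; fluor. t0 & final.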
12-LOX inh: ALOX12 (human) lipoxygenase inhibition; actives 1.1% (n = 580,000); AID 1671190; purified 12hLO, xylenol orange hydroperoxide absorbance; Potency, µM (highest dose often 108 µM), usual class: inhibitors
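Hydroperoxide product was detected by ferrous iron/xylenol orange as the 573 to 405 nm absorbance ratio. Arachidonic acid at 40 uM (final) was turned over for 30 min at room temperature by 150 nM human 12hLO, pH 7.0 Hepes buffer, after 15 min compound preincubation.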
GLP-1R inv ag: GLP-1 receptor (human) inverse agonism; HEK293 GLP-1R CRE-luciferase, luminescence, 24 h; GLP-1R form is constitutively active; Potency, µM (doses to about 38.3 µM), actives largely listed as inhibitors; actives 1.6% (n = 410,000); AID 624417; note: nearly all actives have a fitted effect of over 55% in size
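Inverse agonism was detected as reduced cAMP-driven luciferase luminescence after 24 h compound treatment. The cells were HEK293 clones expressing constitutively active human GLP-1R with the reporter. Reporter-only and GPR119 cell lines served as counterscreen controls.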
Glioma ERSR ind: induces the endoplasmic reticulum stress response in human glioma cells; U87-MG GRP78 promoter luciferase reporter, 16 h; Potency, µM, actives largely listed as activators; actives 0.02% (n = 420,000); AID 602332; note: series mostly up to about 76 µM; nearly all actives have a fitted effect of over 35% in size
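ERSR induction read as luciferase luminescence (Bright-Glo, 10 min at room temperature) in stably transfected human U87-MG glioma cells exposed to compounds for 16 h, using GRP78 as sensor.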
Numbers stand for hits; 0 = inactive; ? = inconclusive; - = no result shown; ! = repeats disagree; [ ] = remark or other dose. Calls come from the whole dose curve; as a rule, active = well fitted curve in the direction sought with a large enough effect; inconclusive = small, poorly fitted or top-dose-only effect, or another doubt; inactive = no such curve, though single readings can be large; an effect the other way counts as inactive or inconclusive.

SMILES	GLP1R ag	PTHR1 agonist	GLS inh	12-LOX inh	GLP-1R inv ag	Glioma ERSR ind
O=C(Oc1ccc(Cl)c2cccnc12)c1cccc([N+](=O)[O-])c1	0	0	0	0	5.01µM	0
COc1ccc(N2CCN(C(=O)CSc3nnc(-c4cccnc4)n3-c3ccc(F)cc3)CC2)cc1	0	0	0	0	0	0
COc1cccc2[nH]c(C(=O)N[C@@H](C)C(=O)Nc3ccc4c(c3)OCCO4)cc12	-	-	-	0	-	-
Cc1ccc2[nH]c(C(=O)O)c(NC(=O)CN3CCN(c4cccc(C)c4C)CC3)c2c1	0	0	0	0	10µM	0
O=C(NCc1ccccc1)c1ccccc1Nc1ccccc1	-	-	-	0	-	-
CCC(O)CC(C(=O)NNc1ccccc1)C(=O)NNc1ccccc1 (configuration not stated)	0	0	0	11µM	?	0
COc1ccc(Cc2c(-c3cccc(Cl)c3)nc3ccc(C)cn23)c(C)c1	0	0	0	10µM	0	0
Cc1ccc(-c2csc(/C=C/c3cccc(C(F)(F)F)c3)n2)cc1	-	-	-	0	-	-
CCOc1ccccc1CN1CCCCC12Cc1ccccc1CNC2=O (configuration not stated)	-	-	-	0[6.33 µM]	-	-
FC(F)(F)c1ccccc1-c1nccc(NCc2cccs2)n1	-	-	-	?	-	0
C=C1C(=O)[C@]23C[C@H]1CCC2[C@]1(C)C(=O)CC[C@@](C)(C(=O)O)C1C[C@@H]3O (some centres not stated)	0	0	0	?	?	0
CCCCN1C(=O)C(O)(c2ccccc2)c2cc(Br)ccc21 (configuration not stated)	0	0	0	?	12.6µM	0
CCCOc1ccc(C(=O)N2CCN(Cc3ccc4c(c3)OCO4)CC2)cc1	0	0	0	0	7.9µM	0
O=C1CC(N(CCc2ccccc2)C(=S)Nc2ccccc2)C(=O)N1c1ccc(F)cc1 (configuration not stated)	0	0	0	0	4.47µM	0
N#CC(Cc1cccnc1)C(=O)Nc1ccccc1Br (configuration not stated)	-	-	-	0	-	-
O=C(N/N=C/c1ccc(O)c(O)c1)c1cccc(S(=O)(=O)N2CCCC2)c1	0	0	11µM	?	0	0
COc1cccc(C2CC(=O)NC3=C2C(=O)CC(C)(C)C3)c1 (configuration not stated)	-	-	-	0	-	-
Cc1onc(-c2ccccc2Cl)c1C(=O)N1CCN(c2cccc(Cl)c2)CC1	0	0	0	0	1µM	0
Cc1ccc(S(=O)(=O)N2c3cc(C)ccc3OCC2C(C)(C)C)cc1 (configuration not stated)	0	0	0	0	5µM	0
Cc1ccc(NC(=O)c2ccc(Cl)c(NC(=O)c3cccs3)c2)cc1	0	0	0	0	10µM	0
CN(C)c1ccc(C=c2c3ccccc3n3c2cc(-c2ccc(Cl)cc2)[n+]3C)cc1	0	0	0	44.7µM	?	0
CC(C)(Oc1ccc(Cl)cc1)C(=O)N(Cc1ccccc1)c1ccccn1	0	0	0	0	10µM	0
Cc1cc(C(=O)CN2C(=O)c3ccccc3S2(=O)=O)c(C)n1-c1ccccc1	0	0	0	?	1.4µM	0
Cc1ccc(C(=O)/C=C/N(C)C)cn1	0	0	0	0	0	0
CCOC(=O)C1=C(CNCCc2ccc(Cl)cc2)NC(=O)NC1c1ccc2c(c1)OCO2 (configuration not stated)	0	0	0	0	6.3µM	0
SMILES	GLP1R ag	PTHR1 agonist	GLS inh	12-LOX inh	GLP-1R inv ag	Glioma ERSR ind
CC(C)Cc1nc(NCC2CCCO2)c(C#N)c2c1CCCC2 (configuration not stated)	-	-	-	0	-	-
CCOc1ccc(OC(=O)NC(c2ccccc2)C(Cl)(Cl)Cl)cc1 (configuration not stated)	0	0	0	0	0	0
CC(NCc1cccc(C#N)c1)c1ccc(Cl)cc1Cl (configuration not stated)	-	-	-	0	-	-
CCCCn1cnc2c1c(=O)n(CC(=O)Nc1c(CC)cccc1CC)c(=O)n2CCC	-	-	-	0	-	-
CC(C)=C/C(C)=N/Nc1ccc(S(N)(=O)=O)cc1[N+](=O)[O-]	-	-	-	0	-	-
CC1(C)CCCC(C)(C#CCN2CCN(C(c3ccccc3)c3ccccc3)CC2)O1 (configuration not stated)	-	-	-	10µM	-	-
O=c1[nH]c(/C=C\c2ccc(O)cc2)nc(O)c1[N+](=O)[O-]	0	0	0	?	0	0
N#Cc1ccc(F)c(Cn2cnc3ccccc3c2=O)c1	-	-	-	0	-	-
Nc1nc(-c2ccc3c(c2)CCC(=O)N3)cs1	0	0	0	0	0	0
Cc1oc(-c2cccs2)nc1C(=O)NC(C)CN1CCOCC1 (configuration not stated)	-	-	-	0	-	-
COc1ccc2c(c1)CCc1c(C(=O)NCc3ccc(Cl)cc3)noc1-2	0	0	0	0	0	0
CCC(C(=O)NC(C)c1ccccc1)C(=O)NC(C)c1ccccc1 (configuration not stated)	0	0	0	0	0	0
O=C(CSc1ncnc2ccccc12)Nc1ccc(Cl)cc1Cl	-	-	-	0	-	-
Cc1cccc(OCC(=O)N2CCC3(CC2)NC(=O)N(c2cccc(F)c2)N3)c1	-	-	-	2.24µM	-	-
CN(Cc1ccc(C(=O)NCC(F)(F)F)cc1)C(=O)Cc1cccc(C(F)(F)F)c1	-	-	-	0	-	-
COc1ccc([C@H]2CC(=O)C=C(c3ccc(Cl)cc3C)C2)cc1	0	0	0	?	0	0
C=CCNC(=O)NC(=O)COC(=O)Cc1cccc(C(F)(F)F)c1	-	-	-	0	-	-
CSc1ccc(Cl)c(C(=O)OCC(=O)OC2CC(C)CCC2C(C)C)c1 (configuration not stated)	-	-	-	0	-	-
CCc1ccccc1NC(=O)c1cc(S(=O)(=O)N(CC)c2ccccc2)ccc1F	-	0	0	0	11µM	0
COc1ccc(CCNC(=O)c2c([S-])n(-c3ccc(C)cc3)c3cccc[n+]23)cc1	0	0	0	35µM	?	0
CC(=O)Nc1ccc(NC(=S)NC(NC(=O)c2ccc(C)cc2)C(Cl)(Cl)Cl)cc1 (configuration not stated)	-	-	-	31.6µM	-	-
Cc1cc(C)c(O)c(CN(C)Cc2cc(Cl)cc(Cl)c2O)c1	0	0	0	40µM	?	0
O=C(COc1ccc(/C=N/NS(=O)(=O)c2ccccc2)cc1)Nc1cccc(Cl)c1	0	0	0	0	10µM	0
Cc1nc(-c2ccc(C)c(S(=O)(=O)N3CCC(C(=O)Nc4ccc(Cl)cc4)CC3)c2)no1	-	0	0	?	10µM	0
CCn1cc[n+](C)c1P(c1ccccc1)c1ccccc1	0	0	0	39.8µM	0	0
SMILES	GLP1R ag	PTHR1 agonist	GLS inh	12-LOX inh	GLP-1R inv ag	Glioma ERSR ind
COC(=O)c1ccccc1NC(=O)CN(C)S(=O)(=O)c1c(C)noc1C	-	-	-	0	-	-
CCOc1cc(C(c2c(C)[nH][nH]c2=O)c2c(C)[nH][nH]c2=O)ccc1OCc1ccc(F)cc1	-	-	-	0	-	-
S=c1[nH]nc(CCc2ccccc2)n1-c1ccccc1	0	0	0	?	0	0
O=C(N/N=C/c1c[nH]c2ccc(Br)cc12)c1ccn(Cc2ccc(Cl)cc2Cl)n1	0	0	0	0	11µM	0
CC1(c2ccc(C#N)cc2)NC(=O)N(Cc2coc(-c3cccs3)n2)C1=O (configuration not stated)	-	-	-	0	-	-
Cc1ccccc1N/N=C1\CCCNC1=O	0	0	0	4.47µM	0	0
COc1ccc(CN2CCCCCC2)cc1OC	0	0	0	2µM	0	0
COc1ccc2c(CCNC(=O)c3cccc4ccccc34)c[nH]c2c1	-	-	-	0	-	-
O=C(CSc1ncnc2c1nnn2Cc1ccc(F)cc1)NCC1CCCO1 (configuration not stated)	0	0	0	0	13µM	0
